{"source": "PubChem BioAssay (EPA / NIEHS)", "note": "The source made the active and inactive calls. How the source made its calls: active means hit-call score of the fitted dose curve at least 0.9, where 1 is the maximum; inactive means score below 0.9."}
{"assay": "BSK_BE3C_SRB: Viability Assessment in the BioMAP Diversity Plus: BE3C Assay (AID 2283028);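 on AC50: fitted both ways so AC50 may mark signal gain or loss versus DMSO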", "settings": "primary human bronchial epithelial cells", "procedure": "BSK_BE3C is a cell-based, multiplexed-readout assay that uses bronchial epithelial cell, a human lung primary cell, with measurements taken at 24 hours after chemical dosing in a 96-well plate.BSK_BE3C_SRB is an assay component measured in the BSK_BE3C assay. It measures 0.1% sulforhodamine related to cell death using Sulforhodamine staining technology.Data from the assay component BSK_BE3C_SRB was analyzed into 1 assay endpoint. This assay endpoint, BSK_BE3C_SRB, was analyzed with bidirectional fitting relative to DMSO as the negative control and baseline of activity. Using a type of viability reporter, gain or loss-of-signal activity can be used to understand changes in the signaling. Furthermore, this assay endpoint can be referred to as a primary readout, because this assay has produced multiple assay endpoints where this one serves a signaling function. To generalize the intended target to other relatable targets, this assay endpoint is annotated to the cell morphology intended target family, where the subfamily is cell conformation.\nThe levels of cell surface (or secreted, indicated by the prefix \"s\") biomarker endpoints were measured by ELISA. Overt cytotoxicity to cells in confluent adherent cultures (all systems other than the BT system) was assessed by measuring total protein levels using sulforhodamine B (SRB) staining in parallel cultures at the time of biomarker measurements, indicated as SRB endpoints. For proliferation assays for adherent cell types, individual cell types are cultured at sub-confluence and relative cell numbers quantified by SRB staining at time points optimized for each system (48 h: 3C and CASM3C systems; 72 h: BT and HDF3CGF systems; 96 h: SAg system). SRB was performed by staining cells with 0.1% SRB after fixation with 10% TCA and reading wells at 560 nm.Viability and proliferation of PBMC (T cells) was quantified by Alamar Blue reduction for the SAg and BT systems. For PBMC viability (referred to as PBMC Cytotoxicity within the assay endpoint names), cells were plated (75,000/well in a 96-well plate) and then chemical samples added for 1 h before addition of activators, SEB and TSST-1 (20 ng/mL final concentration each). Cells were incubated for 90 h. Then, Alamar Blue (20 uL/well) (Invitrogen, Cat DAL1100) was added for 6 h, and the plates were read with a fluorescence microplate reader at 546/580 nm (excitation/emission). For PBMC proliferation, cells were plated and activated as above but incubated for only 16 h prior to addition of Alamar Blue. Plates were read after 6 h."}
{"smiles": "O=P(OCC(Br)CBr)(OCC(Br)CBr)OCC(Br)CBr", "note": "(stereo not given)", "outcome": "inactive"}
{"smiles": "O=C(O)C(F)(F)OC(F)(F)C(F)(F)OC(F)(F)F", "outcome": "inactive"}
{"smiles": "COP(=O)(CCC(=O)NCO)OC", "outcome": "inactive"}
{"smiles": "ClC(Cl)=C(c1ccc(Cl)cc1)c1ccccc1Cl", "AC50": "10.5 µM (active)"}
{"smiles": "c1ccc(OP(Oc2ccccc2)Oc2ccccc2)cc1", "outcome": "inactive"}
{"smiles": "O=S(=O)(F)C(F)(F)C(F)(F)C(F)(F)C(F)(F)C(F)(F)C(F)(F)C(F)(F)C(F)(F)F", "outcome": "inactive"}
{"smiles": "O=c1ssc(Cl)c1Cl", "AC50": "5.34 µM (active)"}
{"smiles": "COP(N)(=S)OC", "outcome": "inactive"}
{"smiles": "CC(C)(C)c1ccccc1OP(=O)(Oc1ccccc1)Oc1ccccc1", "outcome": "inactive"}
{"smiles": "O=P1(N(CCCl)CCCl)NCCCO1", "note": "(stereo not given)", "outcome": "inactive"}
{"smiles": "O=C(O)C(F)(F)OC(F)(F)C(F)(F)OC(F)(F)C(=O)O", "outcome": "inactive"}
{"smiles": "CCN(CC)c1ccccc1", "outcome": "inactive"}
{"smiles": "O=[N+]([O-])c1ccc(Cl)c(Cl)c1", "outcome": "inactive"}
{"smiles": "O=C(O)C1C(C(=O)O)C2(Cl)C(Cl)=C(Cl)C1(Cl)C2(Cl)Cl", "note": "(stereo not given)", "outcome": "inactive"}
{"smiles": "N#Cc1cc([N+](=O)[O-])ccc1N", "outcome": "inactive"}
{"smiles": "CCOS(=O)(=O)OCC", "outcome": "inactive"}
{"smiles": "O=[N+]([O-])c1ccccc1", "outcome": "inactive"}
{"smiles": "O=S1(=O)OCC2C(CO1)C1(Cl)C(Cl)=C(Cl)C2(Cl)C1(Cl)Cl", "note": "(stereo not given)", "outcome": "inactive"}
{"smiles": "CCCCN(CCCC)SN(C)C(=O)Oc1cccc2c1OC(C)(C)C2", "outcome": "inactive"}
{"smiles": "CCOP(=S)(OCC)SCn1nnc2ccccc2c1=O", "outcome": "inactive"}
{"smiles": "Cc1ccc([N+](=O)[O-])cc1C", "outcome": "inactive"}
{"smiles": "CCCCCCCc1ccc(O)cc1", "AC50": "38.1 µM (active)"}
{"smiles": "CC(O)C(F)(F)C(F)(F)F", "note": "(stereo not given)", "outcome": "inactive"}
{"smiles": "CCOP(=S)(OCC)SCSc1ccc(Cl)cc1", "outcome": "inactive"}
{"smiles": "CC(Cl)CN(C)C", "note": "(stereo not given)", "outcome": "inactive"}
{"smiles": "Nc1ccc2ccccc2c1", "outcome": "inactive"}
{"smiles": "CCCCOCCOP(=O)(OCCOCCCC)OCCOCCCC", "outcome": "inactive"}
{"smiles": "CCCN(CCC)c1c([N+](=O)[O-])cc(C(C)C)cc1[N+](=O)[O-]", "outcome": "inactive"}
{"smiles": "CCOC(=O)c1ccccc1C(=O)OCC", "outcome": "inactive"}
{"smiles": "CCC1(c2ccccc2)C(=O)N=C(O)NC1=O", "note": "(stereo not given)", "outcome": "inactive"}
{"smiles": "Cc1ccc(N)cc1N", "outcome": "inactive"}
{"smiles": "CCC(C)(C)c1ccc(O)cc1", "outcome": "inactive"}
{"smiles": "CC(C)Nc1ccc(Nc2ccccc2)cc1", "AC50": "33.2 µM (active)"}
{"smiles": "c1ccc2c(c1)Nc1ccccc1S2", "outcome": "inactive"}
{"smiles": "CCCCC(CC)COP(=O)(Oc1ccccc1)Oc1ccccc1", "note": "(stereo not given)", "outcome": "inactive"}
{"smiles": "[N-]=[N+]=[N-]", "outcome": "inactive"}
{"smiles": "CCCCc1ccccc1", "outcome": "inactive"}
{"smiles": "CCOP(=S)(Oc1ccc([N+](=O)[O-])cc1)c1ccccc1", "note": "(stereo not given)", "outcome": "inactive"}
{"smiles": "Nc1ccc(Cl)cc1", "outcome": "inactive"}
{"smiles": "CCCCC(CC)COC(=O)c1c(Br)c(Br)c(Br)c(Br)c1C(=O)OCC(CC)CCCC", "note": "(stereo not given)", "outcome": "inactive"}
